# Measurements: PubChem BioAssay (NCATS)
# Unmarked numbers belong to inactive results. Results filed as inconclusive are left out. Active and inactive are the calls of the source. Unless noted, the call rests on the fitted dose curve; in most records, active means well fitted curve in the direction sought with a large enough effect; inconclusive means small, poorly fitted or top-dose-only effect, or another doubt; inactive means no such curve, though single readings can be large; an effect the other way counts as inactive or inconclusive.
# Columns and labels:
# [1] = target: Lysosomal acid glucosylceramidase (Homo sapiens) (UniProt P04062); assay: Glucocerebrosidase-p2 (AID 348; in the data active means potency below about 10 µM; further: potency means the concentration at half of the fitted maximal effect); settings: purified GBA, blue fluorogenic substrate, 40 min
# Outline: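 Normal human glucocerebrosidase (0.2 nM) with blue fluorogenic substrate (80 uM final) in citrate/phosphate pH 5.9 with 10mM sodium taurocholate, 0.01% tween-20; 40 min RT, NaOH/glycine stop; fluorescence Ex 365/Em 440; AC50 from a titration from 0.6 nM upwards.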
# [2] = target: Cytochrome P450 1A2 (Homo sapiens) (UniProt P05177); assay: p450-cyp1a2 (AID 410; calls by dose curve; further: potency means the concentration at half of the fitted maximal effect); settings: recombinant CYP1A2, luciferin-ME demethylation, luminescence; series mostly up to 57 µM
# Outline: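 20nM CYP1A2, 100uM Luciferin-ME (=Km), 100mM KPO4; cpd 10 min RT; +NADPH regen, 60 min RT; stop/detect 20 min; luminescence. Normalized to furafylline 57 uM = full inhibition.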
# [3] = NFAT Signaling Pathway (AID 444; active means well fitted curve in either direction with a large enough effect, not every such curve was filed as active;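 further: carbachol stimulus at about its EC50 of 1 µM final; on the % scale 0 is the no-effect control and ±100 the full control effect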); settings: Jurkat NFAT-bla M1, carbachol, beta-lactamase ratio, 5 h; at 7.69 µM (top of the series) unless noted
# Outline: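 Jurkat cells carrying an NFAT-driven β-lactamase reporter and co-transfected muscarinic M1 receptor were treated with compound plus carbachol (1 uM final, an EC50 level) for 5 h at 37 °C. CCF4 loading followed for 1 h at RT; 460/530 nm ratio gave %activity.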
# [4] = Stat Signaling Pathway (AID 446; active means well fitted curve in either direction with a large enough effect, not every such curve was filed as active;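 further: ME-180 cervical cancer cells given 40 pM IL-6 alongside compound; SIE-controlled beta-lactamase reporter measured as 460/530 nm FRET emission ratio; on the % scale 0 is the no-effect control and ±100 the full control effect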); settings: ME-180 SIE beta-lactamase reporter, IL-6 stimulated, 5 h; at 7.69 µM (top of the series) unless noted
# Outline: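 Overnight-plated ME-180 cells bearing a STAT Inducible Element beta-lactamase reporter; 5 h co-exposure to compound and 40 pM IL-6; values normalized to 300 pM IL-6 and 125 nM JAK inhibitor controls.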
# [5] = target: Glucocorticoid receptor (Homo sapiens) (UniProt P04150); assay: GR-GFP Redistribution (AID 450;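 active means compounds whose dose series gives a full or clear partial fitted curve of increased nuclear translocation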; further: potency means the concentration at half of the fitted maximal effect); settings: U2OS GR-GFP nuclear translocation, laser cytometry, 2 h
# [6] = target: Glucocorticoid receptor (Homo sapiens) (UniProt P04150); assay: GR-EFC Redistribution (AID 451; calls by dose curve; further: potency means the concentration at half of the fitted maximal effect); settings: CHO-K1 GR-EFC translocation, beta-gal luminescence, 2 h
# Outline: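 CHO-K1 cells stably expressing nuclear-localized β-gal enzyme acceptor and GR fused C-terminally to the enzyme donor fragment; ligand-driven nuclear translocation restores β-gal by complementation. Compounds titrated up to 46 uM final, 2 h at 37 °C; luminescence read.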
# [7] = target: Mitogen-activated protein kinase 10 (Mus musculus) (UniProt Q61831); assay: JNK3 AlphaScreen Assay (AID 530; active means well fitted curve in either direction with a large enough effect, not every such curve was filed as active;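 further: kinase came from lysate of stimulated human HepG2 cells; signal reports phosphorylation of biotinylated GST-cJun 1-79 at Ser73 with 10 µM ATP; on the % scale 0 is the no-effect control and ±100 the full control effect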); settings: JNK3 lysate, c-Jun phosphorylation; series mostly up to 57.1 µM
# Outline: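 Biotinylated GST-cJun(1-79) served as substrate for JNK3 in HepG2 lysates stimulated with IL-1beta and TNF-alpha. ATP was 10 uM final, pH 7.6. Ser73 phosphorylation was quantified by AlphaScreen (680 nm excitation).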
# [8] = target: 3',5'-cyclic-AMP phosphodiesterase 4B (Homo sapiens) (UniProt Q07343); assay: qHTS Assay for Inhibitors of PDE-IV (AID 607; active means well fitted activation curve with a large enough effect in the main read-out, with a control signal flat, not every such curve was filed as active; further: % of control where 0% means no effect); settings: HEK293 ACTOne CNG channel cells, membrane potential fluorescence; series mostly up to 22.9 µM
# Outline: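 Live HEK293 cells with a modified cyclic nucleotide-gated (CNG) channel report intracellular cAMP via membrane-potential dye fluorescence (ex 535/em 590 nm). Endogenous PDE-IV was targeted. Compounds were tested at up to 22.9 uM final; RO 20-1724 100 uM served as control.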
# [9] = target: Cytochrome P450 3A4 (Homo sapiens) (UniProt P08684); assay: qHTS Assay for Activators of Cytochrome P450 3A4 (AID 885); settings: recombinant CYP3A4, Luciferin-PPXE luminescence, 60 min; series mostly up to 57.1 µM; further: nearly all actives have a fitted effect of over 65% in size
# Outline: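 Using 20nM recombinant human CYP3A4 in potassium phosphate (200mM), substrate Luciferin-PPXE at 25uM, luminescent luciferin detection followed a 60-min RT NADPH reaction; data scaled to 57 uM ketoconazole.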
# [10] = target: Dual specificity protein kinase CLK4 (Homo sapiens) (UniProt Q9HAZ1); assay: qHTS Assay for Inhibitors of CDC-like Kinase 4 (ADP-FP Assay) (AID 1795); settings: Transcreener ADP fluorescence polarization; series mostly up to 50 µM; further: nearly all actives have a fitted effect of over 60% in size; further: potency means the concentration at half of the fitted maximal effect
# Outline: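 Recombinant human Clk4 (6.25 nM) phosphorylated RS repeat peptide (100 uM) with 1 uM ATP in Tris pH 7.5/MgCl2/EGTA/DTT/Triton buffer for one hour. ADP was quantified by Transcreener competitive fluorescence polarization against an ADP calibration curve.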
# [11] = target: Ubiquitin carboxyl-terminal hydrolase 1 (Homo sapiens) (UniProt O94782); assay: Inhibitors of USP1/UAF1: Pilot qHTS (AID 504865); settings: purified USP1/UAF1, Ub-rhodamine cleavage fluorescence; series mostly up to 54.9 µM;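 further: rhodamine fluorescence freed from ubiquitin-rhodamine substrate followed over time; top concentration of the series differs between compounds; on the % scale 0 is the no-effect control and ±100 the full control effect; nearly all actives have a fitted effect of over 35% in size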
# Outline: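 USP1/UAF1 complex (1nM) preincubated with compound 15 min at room temperature, then Ub-Rho substrate (150nM final) added. Fluorescence read kinetically at 480/540 nm, 6 reads every 60 seconds. Buffer: 50mM HEPES pH 7.8, 0.5mM EDTA, 0.1 mg/ml BSA, 1mM TCEP, 0.01% Tween-20.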
# [12] = Primary qHTS for small molecule stabilizers of the endoplasmic reticulum resident proteome: Secreted ER Calcium Modulated Protein (SERCaMP) assay (AID 1508630); settings: SH-SY5Y GLuc-SERCaMP (Gaussia luciferase released on ER calcium loss) secretion, thapsigargin, luminescence; series mostly up to 38.4 µM; further: on the % scale 0 is the no-effect control and ±100 the full control effect
# Outline: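 The SH-SY5Y reporter protocol was run at 3 concentrations up to 38.3 uM (primary) or 11 concentrations (follow-up): 16 h compound, 100 nM thapsigargin for 4 h, then extracellular luciferase luminescence.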
# [13] = AP1 Signaling Pathway (AID 357; active means well fitted curve in either direction with a large enough effect, not every such curve was filed as active); settings: ME-180 AP-1-bla reporter, EGF-induced, beta-lactamase ratio, 5 h; at 7.69 µM (top of the series) unless noted
# Outline: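 In this screen, ME-180 cells in Opti-MEM with 0.5% dialyzed FBS received EC50 EGF and compound titrations for 5 h. AP-1 reporter beta-lactamase was detected via CCF4 ratio, giving AC50 for positive and negative modulators.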
# [14] = target: Cytochrome P450 3A4 (Homo sapiens) (UniProt P08684); assay: qHTS Assay for Inhibitors and Substrates of Cytochrome P450 3A4 (AID 884); settings: recombinant CYP3A4, Luciferin-PPXE luminescence; series mostly up to 57.1 µM; further: potency means the concentration at half of the fitted maximal effect; nearly all actives have a fitted effect of over 50% in size
# Outline: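 Luminescent readout of luciferin produced by CYP3A4 (20 nM) dealkylation of Luciferin-PPXE, 25 uM (its KM). NADPH-driven reaction ran 60 min at RT after 10 min compound preincubation; data scaled to 57 uM ketoconazole as 100% inhibition.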
# [15] = target: Cytochrome P450 2C19 (Homo sapiens) (UniProt P33261); assay: qHTS Assay for Inhibitors and Substrates of Cytochrome P450 2C19 (AID 899); settings: recombinant CYP2C19, luciferin-H EGE luminescence; series mostly up to 57.1 µM; further: potency means the concentration at half of the fitted maximal effect; nearly all actives have a fitted effect of over 60% in size
# Outline: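 NADPH-dependent conversion of Luciferin-H EGE (10uM, at KM) by 5nM enzyme in 50mM KPO4, 60 min at 37C following 10 min compound preincubation. Stopped with luciferin detection buffer; luminescence read after 20 min.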
# [16] = target: Cytochrome P450 2D6 (Homo sapiens) (UniProt P10635); assay: qHTS Assay for Inhibitors and Substrates of Cytochrome P450 2D6 (AID 891); settings: recombinant CYP2D6, luciferin-ME EGE luminescence; series mostly up to 57.1 µM; further: potency means the concentration at half of the fitted maximal effect; nearly all actives have a fitted effect of over 60% in size
# Outline: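 Luminescent read-out of luciferin formed by 5 nM human CYP2D6 demethylating 30 uM Luciferin-ME EGE (Km level) over 60 min at room temperature after NADPH regeneration addition. Data normalized to full inhibition by 1.43 uM quinidine.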
# [17] = qHTS Assay for Identification of Small Molecule Agonists for Hypoxia Response Element Signaling Pathway (AID 914; active means well fitted activation curve with a large enough effect in the signal ratio, with a control signal flat, not every such curve was filed as active; the % refers to the signal ratio; further: % of control where 0% means no effect); settings: ME-180 (cervical carcinoma) HRE-bla reporter, beta-lactamase ratio, CoCl2, 17 h; activation: stronger effect = higher value
# Outline: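 In Opti-MEM containing 0.5% dialyzed FBS and 10 mM HEPES, ME-180 HRE-bla cells received a compound titration and EC50 CoCl2. They were incubated 17 hours, then CCF4-loaded 2.5 hours at room temperature before ratio reading.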
# [18] = target: Cytochrome P450 2C9 (Homo sapiens) (UniProt P11712); assay: qHTS Assay for Inhibitors and Substrates of Cytochrome P450 2C9 (AID 883); settings: recombinant CYP2C9, luciferin-H luminescence, 60 min; series mostly up to 57.1 µM; further: potency means the concentration at half of the fitted maximal effect; nearly all actives have a fitted effect of over 60% in size
# Outline: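 A luminogenic readout tracked human CYP2C9 (10nM) converting deoxyluciferin (100uM, at KM) in 25mM KPO4 during 60 min at 37C with regenerated NADPH. Values normalized to 57uM sulphaphenazole as complete inhibition.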
# Ubiquitin carboxyl-terminal hydrolase 1 (Homo sapiens), sequence (O94782 whole entry, looked up): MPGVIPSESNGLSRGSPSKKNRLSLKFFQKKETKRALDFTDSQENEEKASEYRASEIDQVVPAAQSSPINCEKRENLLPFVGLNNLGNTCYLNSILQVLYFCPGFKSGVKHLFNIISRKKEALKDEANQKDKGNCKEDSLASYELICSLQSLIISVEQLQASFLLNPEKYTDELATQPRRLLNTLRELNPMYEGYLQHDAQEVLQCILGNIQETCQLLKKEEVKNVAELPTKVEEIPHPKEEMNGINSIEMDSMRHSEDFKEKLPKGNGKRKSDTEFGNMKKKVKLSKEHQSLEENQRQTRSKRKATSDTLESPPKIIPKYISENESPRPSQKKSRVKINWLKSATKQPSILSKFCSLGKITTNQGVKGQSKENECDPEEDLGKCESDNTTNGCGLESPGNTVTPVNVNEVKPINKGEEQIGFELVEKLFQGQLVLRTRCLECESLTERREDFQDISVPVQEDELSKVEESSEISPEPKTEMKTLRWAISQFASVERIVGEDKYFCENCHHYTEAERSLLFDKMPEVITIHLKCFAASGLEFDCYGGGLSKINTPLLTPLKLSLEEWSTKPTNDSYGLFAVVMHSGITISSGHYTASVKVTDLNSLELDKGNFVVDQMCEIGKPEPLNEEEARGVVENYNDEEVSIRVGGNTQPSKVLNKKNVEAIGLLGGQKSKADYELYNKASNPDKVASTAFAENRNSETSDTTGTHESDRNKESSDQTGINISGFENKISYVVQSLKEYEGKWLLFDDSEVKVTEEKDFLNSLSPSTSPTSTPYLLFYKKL
# Glucocorticoid receptor (Homo sapiens), sequence (P04150 whole entry, looked up, the tested form may be a part): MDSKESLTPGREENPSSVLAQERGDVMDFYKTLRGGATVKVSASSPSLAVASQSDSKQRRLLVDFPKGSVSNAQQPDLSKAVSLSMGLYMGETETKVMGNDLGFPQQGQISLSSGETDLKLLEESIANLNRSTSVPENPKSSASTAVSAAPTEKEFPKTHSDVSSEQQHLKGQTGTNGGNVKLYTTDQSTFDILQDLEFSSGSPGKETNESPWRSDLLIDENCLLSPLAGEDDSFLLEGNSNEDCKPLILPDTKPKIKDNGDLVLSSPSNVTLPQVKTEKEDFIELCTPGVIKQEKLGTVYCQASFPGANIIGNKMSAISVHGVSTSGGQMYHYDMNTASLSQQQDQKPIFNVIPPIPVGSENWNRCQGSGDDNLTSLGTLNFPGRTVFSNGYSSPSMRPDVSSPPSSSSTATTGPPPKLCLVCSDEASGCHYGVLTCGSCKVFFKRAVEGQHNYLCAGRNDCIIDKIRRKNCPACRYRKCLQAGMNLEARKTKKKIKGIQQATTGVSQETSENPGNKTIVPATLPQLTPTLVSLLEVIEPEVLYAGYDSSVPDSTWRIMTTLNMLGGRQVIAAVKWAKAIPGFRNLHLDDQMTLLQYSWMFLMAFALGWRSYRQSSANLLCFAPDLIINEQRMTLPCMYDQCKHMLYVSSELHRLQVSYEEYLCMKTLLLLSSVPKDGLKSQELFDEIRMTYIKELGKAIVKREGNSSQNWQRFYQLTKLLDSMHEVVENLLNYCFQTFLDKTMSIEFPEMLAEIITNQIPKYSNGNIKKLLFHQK
# Lysosomal acid glucosylceramidase (Homo sapiens), sequence (P04062 whole entry, looked up): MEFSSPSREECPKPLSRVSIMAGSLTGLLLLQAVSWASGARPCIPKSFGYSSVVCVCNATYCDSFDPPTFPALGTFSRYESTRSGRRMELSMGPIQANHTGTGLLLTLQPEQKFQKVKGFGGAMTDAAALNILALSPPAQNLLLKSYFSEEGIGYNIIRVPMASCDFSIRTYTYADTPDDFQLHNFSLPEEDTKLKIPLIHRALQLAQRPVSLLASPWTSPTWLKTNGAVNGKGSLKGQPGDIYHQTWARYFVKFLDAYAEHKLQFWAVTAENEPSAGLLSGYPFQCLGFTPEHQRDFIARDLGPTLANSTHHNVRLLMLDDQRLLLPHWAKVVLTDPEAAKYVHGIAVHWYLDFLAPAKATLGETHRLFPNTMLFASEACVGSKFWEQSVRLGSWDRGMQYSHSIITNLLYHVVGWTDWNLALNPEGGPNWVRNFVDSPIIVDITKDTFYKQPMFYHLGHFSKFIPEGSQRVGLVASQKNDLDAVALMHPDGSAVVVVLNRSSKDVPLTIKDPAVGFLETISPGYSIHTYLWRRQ
# Cytochrome P450 2C19 (Homo sapiens), sequence (P33261 whole entry, looked up): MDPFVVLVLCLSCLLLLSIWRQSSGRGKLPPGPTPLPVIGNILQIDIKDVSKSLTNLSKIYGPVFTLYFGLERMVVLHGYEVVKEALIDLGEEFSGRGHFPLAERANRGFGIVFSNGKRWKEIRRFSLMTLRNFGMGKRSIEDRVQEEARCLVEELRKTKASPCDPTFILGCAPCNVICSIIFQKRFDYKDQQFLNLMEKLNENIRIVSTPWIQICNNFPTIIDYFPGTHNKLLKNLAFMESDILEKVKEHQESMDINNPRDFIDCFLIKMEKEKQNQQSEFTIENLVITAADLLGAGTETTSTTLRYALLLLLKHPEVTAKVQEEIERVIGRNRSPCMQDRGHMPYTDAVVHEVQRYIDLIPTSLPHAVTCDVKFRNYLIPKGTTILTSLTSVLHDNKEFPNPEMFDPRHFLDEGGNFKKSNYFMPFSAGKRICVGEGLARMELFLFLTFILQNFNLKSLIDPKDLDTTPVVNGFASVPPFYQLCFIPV
# Dual specificity protein kinase CLK4 (Homo sapiens), sequence (Q9HAZ1 whole entry, looked up): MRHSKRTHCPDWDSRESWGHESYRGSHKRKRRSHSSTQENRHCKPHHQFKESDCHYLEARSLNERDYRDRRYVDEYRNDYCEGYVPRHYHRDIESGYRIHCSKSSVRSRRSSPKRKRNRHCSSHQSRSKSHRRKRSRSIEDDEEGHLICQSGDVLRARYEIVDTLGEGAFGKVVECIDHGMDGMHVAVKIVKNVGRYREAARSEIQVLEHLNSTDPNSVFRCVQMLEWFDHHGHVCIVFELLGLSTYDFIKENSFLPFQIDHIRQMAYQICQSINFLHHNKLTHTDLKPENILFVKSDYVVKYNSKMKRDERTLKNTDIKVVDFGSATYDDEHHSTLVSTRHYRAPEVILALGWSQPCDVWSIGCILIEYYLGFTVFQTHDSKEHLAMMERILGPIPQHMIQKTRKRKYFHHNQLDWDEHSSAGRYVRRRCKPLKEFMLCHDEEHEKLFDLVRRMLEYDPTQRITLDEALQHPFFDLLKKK
# Cytochrome P450 3A4 (Homo sapiens), sequence (P08684 whole entry, looked up): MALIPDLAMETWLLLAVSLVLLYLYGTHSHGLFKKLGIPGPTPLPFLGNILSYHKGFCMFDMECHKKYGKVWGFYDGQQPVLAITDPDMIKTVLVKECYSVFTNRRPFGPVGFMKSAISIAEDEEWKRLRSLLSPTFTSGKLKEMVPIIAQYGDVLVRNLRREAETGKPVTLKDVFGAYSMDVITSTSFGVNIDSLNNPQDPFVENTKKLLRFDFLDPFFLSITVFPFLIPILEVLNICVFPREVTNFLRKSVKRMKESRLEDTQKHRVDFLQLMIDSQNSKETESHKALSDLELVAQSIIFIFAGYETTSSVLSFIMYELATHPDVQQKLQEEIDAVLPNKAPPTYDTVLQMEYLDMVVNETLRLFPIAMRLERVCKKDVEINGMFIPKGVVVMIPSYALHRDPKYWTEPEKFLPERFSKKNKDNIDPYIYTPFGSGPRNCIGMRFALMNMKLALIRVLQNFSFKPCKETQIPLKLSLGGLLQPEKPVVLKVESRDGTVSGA
# Cytochrome P450 1A2 (Homo sapiens), sequence (P05177 whole entry, looked up): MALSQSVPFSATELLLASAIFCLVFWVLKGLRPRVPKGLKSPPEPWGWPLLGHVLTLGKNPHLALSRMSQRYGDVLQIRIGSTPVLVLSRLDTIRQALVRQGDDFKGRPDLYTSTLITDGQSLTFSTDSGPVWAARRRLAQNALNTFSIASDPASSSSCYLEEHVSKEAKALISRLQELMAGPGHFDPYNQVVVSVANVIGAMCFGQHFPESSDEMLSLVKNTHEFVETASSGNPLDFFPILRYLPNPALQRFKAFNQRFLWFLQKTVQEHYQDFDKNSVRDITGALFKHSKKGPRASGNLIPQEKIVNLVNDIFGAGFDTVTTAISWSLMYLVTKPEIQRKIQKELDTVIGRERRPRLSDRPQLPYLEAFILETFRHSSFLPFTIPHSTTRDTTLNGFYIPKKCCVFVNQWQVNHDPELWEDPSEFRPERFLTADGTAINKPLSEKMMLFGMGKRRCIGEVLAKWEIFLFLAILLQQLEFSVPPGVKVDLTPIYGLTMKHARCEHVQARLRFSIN
# 3',5'-cyclic-AMP phosphodiesterase 4B (Homo sapiens), sequence (Q07343 whole entry, looked up): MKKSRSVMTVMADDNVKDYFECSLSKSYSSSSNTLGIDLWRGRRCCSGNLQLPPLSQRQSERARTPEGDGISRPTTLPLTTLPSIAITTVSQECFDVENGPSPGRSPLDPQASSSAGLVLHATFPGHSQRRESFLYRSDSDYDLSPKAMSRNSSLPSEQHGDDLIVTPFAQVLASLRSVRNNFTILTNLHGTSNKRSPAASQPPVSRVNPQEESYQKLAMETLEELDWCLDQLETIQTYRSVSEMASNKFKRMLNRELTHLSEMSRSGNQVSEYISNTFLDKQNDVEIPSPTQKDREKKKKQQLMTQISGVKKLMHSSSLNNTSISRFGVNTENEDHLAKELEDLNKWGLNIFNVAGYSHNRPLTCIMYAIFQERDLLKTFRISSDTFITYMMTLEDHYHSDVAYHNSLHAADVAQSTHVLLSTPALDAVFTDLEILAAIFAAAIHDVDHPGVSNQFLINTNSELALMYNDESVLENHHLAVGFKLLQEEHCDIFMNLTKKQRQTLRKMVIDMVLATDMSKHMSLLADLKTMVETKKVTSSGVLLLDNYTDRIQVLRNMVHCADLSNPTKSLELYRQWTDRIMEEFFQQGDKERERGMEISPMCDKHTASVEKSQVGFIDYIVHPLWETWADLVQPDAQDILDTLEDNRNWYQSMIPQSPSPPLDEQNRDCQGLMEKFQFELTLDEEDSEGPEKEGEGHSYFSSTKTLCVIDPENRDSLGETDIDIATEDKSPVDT
Structure (SMILES),Potency [1] [µM],Potency [2],"activity change, negative = inhibition [3] [%]","activity, negative = inhibition [4] [%]",Potency [5] [µM],Potency [6] [µM],Potency [7],Potency [8],Potency [9],Potency [10],Potency [11],outcome [12],"activity change, negative = inhibition [13] [%]",Potency [14],Potency [15],Potency [16],activation [17] [%],Potency [18]
Cc1noc(C)c1-c1nc(N(C)C)c2ccccc2n1,> 11.4,0.0398 µM (active),3.94,4.14,> 46,> 46,inactive,inactive,inactive,inactive,inactive,inactive,–,–,–,–,–,–
COc1ccc(CNc2cc(-c3ccccc3OC)ncn2)c(OC)c1,> 11.4,–,17.7,5.25,> 46,> 46,inactive,inactive,inactive,inactive,inactive,inactive,-6.46,6.31 µM (active),2 µM (active),–,–,–
COCCn1c(=O)cnc2cnc(N(C)C)nc21,> 11.4,–,7.07,-2.06,–,> 46,inactive,inactive,–,inactive,inactive,inactive,8.38,–,–,–,–,–
CN(Cc1ccco1)c1ncncc1-c1ccc2c(c1)OCO2,> 11.4,0.2 µM (active),–,-2.55,> 46,> 46,inactive,–,inactive,inactive,inactive,inactive,1.93,–,0.126 µM (active),1.26 µM (active),4.7,–
COc1cccc(-c2cncnc2NCc2cnc(C)cn2)c1,> 11.4,12.6 µM (active),8.15,7.19,> 46,> 46,inactive,inactive,inactive,inactive,inactive,inactive,–,1.58 µM (active),–,–,–,–
c1csc(CNc2nc(-c3ccoc3)nc3ccccc23)c1,> 11.4,–,-8.44,-7.57,–,> 46,inactive,–,inactive,11.2 µM (active),–,inactive,-9.82,7.94 µM (active),–,3.98 µM (active),–,–
c1cncc(-c2nccc(NCc3cccs3)n2)c1,> 11.4,0.2 µM (active),13.5,-3.1,> 46,> 46,inactive,–,inactive,–,inactive,inactive,4.03,–,7.94 µM (active),0.631 µM (active),–,0.398 µM (active)
